{
  "source": "PubChem BioAssay AID589",
  "about": "(National Center for Advancing Translational Sciences (NCATS), 2007)",
  "note": "Among all 59,000 compounds or so, about 6,200 (11%) were called active. Another 9% or so got no clear call; they are omitted. The sample holds actives, similar compounds and a random draw of the others, so the mix is not that of the screen. No stated cut-off is given here; in the data, active means max dye-equivalent concentration above about 10 nM; inconclusive means mostly about 1.1 nM to 9.6 nM; inactive means weaker than that.",
  "data": [
    {"experiment": "qHTS Assay for Spectroscopic Profiling in 4-MU Spectral Region", "conditions": "compound autofluorescence, 340/450 nm, 4-MU equivalents; stronger effect = higher value", "summary_of_the_method": "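Compounds in 100 mM Tris, pH 8.0, sat 15 min at room temperature before fluorescence was read at 340 nm excitation/450 nm emission; a per-plate six-point 4-MU standard curve converted signals to dye-equivalent concentration at each compound concentration.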", "values": [
      {"compound": "N#C/C(=C1\\CCCN1)c1nc(-c2ccccc2)cs1", "max dye-equivalent concentration": "inactive"},
      {"compound": "O=C(Nc1c[nH]c(=O)[nH]c1=O)Oc1ccccc1", "max dye-equivalent concentration": "inactive"},
      {"compound": "COCCCn1c2nc3ccccc3nc2c2c(=O)n(Cc3ccc(Cl)cc3)c(C)nc21", "max dye-equivalent concentration": "320 nM (active)"},
      {"compound": "COc1ccc(CCNS(=O)(=O)c2ccc(F)cc2)cc1OC", "max dye-equivalent concentration": "inactive"},
      {"compound": "O=C(O)CN(Cc1ccco1)S(=O)(=O)c1ccc(F)cc1", "max dye-equivalent concentration": "inactive"},
      {"compound": "O=C(NCc1ccco1)c1cnn2c(C(F)(F)F)cc(-c3ccco3)nc12", "max dye-equivalent concentration": "260 nM (active)"},
      {"compound": "CCOC(=O)c1c(C(C#N)C#N)cc(C)nc1C", "max dye-equivalent concentration": "inactive"},
      {"compound": "CCOC(=O)c1cc(NC(=O)c2cccnc2)cc(C(=O)OCC)c1", "max dye-equivalent concentration": "inactive"},
      {"compound": "Cc1onc(-c2ccccc2)c1C(=O)N1CCOCC1", "max dye-equivalent concentration": "inactive"},
      {"compound": "Cc1cc(N2CCCC2)n2nc(C)c(-c3ccccc3)c2n1", "max dye-equivalent concentration": "660 nM (active)"},
      {"compound": "CC(=O)N1CCC2(CCCN(c3ncccn3)C2)CC1", "max dye-equivalent concentration": "inactive"},
      {"compound": "COc1cccc(-c2nnc(N(C)C(=O)c3ccno3)s2)c1", "max dye-equivalent concentration": "34 nM (active)"},
      {"compound": "CCc1c(C)nc2ncnn2c1N1CCC(C(=O)NCc2ccc3c(c2)OCO3)CC1", "max dye-equivalent concentration": "inactive"},
      {"compound": "Cc1ccc(S(=O)(=O)NC(=O)NN2C[C@H]3CCC[C@@H]3C2)cc1", "max dye-equivalent concentration": "inactive"},
      {"compound": "Cc1cccc2nc(CNc3ccc(F)cc3)cn12", "max dye-equivalent concentration": "inactive"},
      {"compound": "Cc1ccc(-c2c3c(=O)n(C)c(=O)n(C)c3cn2-n2cnnc2)cc1", "max dye-equivalent concentration": "inactive"},
      {"compound": "CCN(CC)S(=O)(=O)c1ccc2nc(COC(=O)c3n[nH]c4ccccc34)[nH]c2c1", "max dye-equivalent concentration": "inactive"},
      {"compound": "Cc1cc(OCC(=O)O)c(Cl)cc1Cl", "max dye-equivalent concentration": "inactive"},
      {"compound": "CCn1c(SCC(=O)c2ccc(Cl)s2)nnc1-c1cccs1", "max dye-equivalent concentration": "inactive"},
      {"compound": "CCOC(=O)c1cc2n(c1C)-c1ccccc1C2=O", "max dye-equivalent concentration": "inactive"},
      {"compound": "O=C1CN(C(=O)COC(=O)C2CC(=O)N(Cc3ccco3)C2)c2ccccc2N1", "note": "(stereo unspecified)", "max dye-equivalent concentration": "inactive"},
      {"compound": "CNC(=O)NCCN1CCCC1=O", "max dye-equivalent concentration": "inactive"},
      {"compound": "Cn1c(=O)[nH]c(=O)c2c1nc(Br)n2CCCCSc1nc2ccccc2o1", "max dye-equivalent concentration": "inactive"},
      {"compound": "CCOC(=O)c1c(C)[nH]c(C)c1C(=O)CSc1nc(N)cc(N)n1", "max dye-equivalent concentration": "inactive"},
      {"compound": "CCOC(=O)N1CCC(NC(=O)C(C)n2c3ccccc3c3cnn(C)c(=O)c32)CC1", "note": "(stereo unspecified)", "max dye-equivalent concentration": "inactive"},
      {"compound": "CC(=O)c1c(N2CCOCC2)nc(=S)n(Cc2ccccc2)c1C", "max dye-equivalent concentration": "inactive"},
      {"compound": "O=C(NC1CCCCC1)C1c2ccccc2C(=O)N1Cc1ccco1", "note": "(stereo unspecified)", "max dye-equivalent concentration": "inactive"},
      {"compound": "COC(=O)c1ccc(CSc2nncn2C)cc1", "max dye-equivalent concentration": "inactive"},
      {"compound": "COCCN(C(=O)CCC(=O)Nc1ccccn1)C(C(=O)NCCC(C)C)c1ccc(OC)cc1", "note": "(stereo unspecified)", "max dye-equivalent concentration": "inactive"},
      {"compound": "CCN1CCc2c(C#N)c(NCc3ccccc3)nc(NCCO)c2C1", "max dye-equivalent concentration": "430 nM (active)"},
      {"compound": "COc1ccc(CCn2c(=N)c(C(=O)NCc3ccco3)cc3c(=O)n4cccc(C)c4nc32)cc1", "max dye-equivalent concentration": "11 nM (active)"},
      {"compound": "O=C(O)C1=CCCN(CCON=C(c2ccccc2)c2ccccc2)C1", "max dye-equivalent concentration": "inactive"},
      {"compound": "Cc1nc2ccc(NC(=O)N3CCC(c4ccccc4)C3)cc2nc1C", "note": "(stereo unspecified)", "max dye-equivalent concentration": "550 nM (active)"},
      {"compound": "Cc1ccccc1C(OCC(O)CN1CCCCC1CCO)c1ccccc1", "note": "(stereo unspecified)", "max dye-equivalent concentration": "inactive"},
      {"compound": "COc1ccc(OC)c(N=Cc2c(O)[nH]c3ccccc23)c1", "max dye-equivalent concentration": "59 nM (active)"},
      {"compound": "CCn1c(SCC(=O)Nc2cc(C)c(Cl)cc2OC)nnc1-c1ccco1", "max dye-equivalent concentration": "inactive"},
      {"compound": "C[C@H]1O[C@@H](CC(=O)O)Cc2c1c(O)c1c(O)cc(-c3cc(=O)c4c(=O)c5c(c(=O)c=4c3=O)C[C@H](CC(=O)O)O[C@@H]5C)c(O)c1c2O", "max dye-equivalent concentration": "inactive"},
      {"compound": "Cn1c(/C(C#N)=C2/CCCCCN2)nc2ccccc21", "max dye-equivalent concentration": "22 nM (active)"},
      {"compound": "O=C(Nc1ccc(NC(=O)c2cccs2)cn1)c1ccco1", "max dye-equivalent concentration": "inactive"},
      {"compound": "CCNCc1cc2cc(C)ccc2[nH]c1=O", "max dye-equivalent concentration": "49 nM (active)"},
      {"compound": "O=S(=O)(c1cccs1)N1CCN(Cc2ccccc2)CC1", "max dye-equivalent concentration": "inactive"},
      {"compound": "COc1ccccc1-c1nc(NCCNC(C)=O)c2ccccc2n1", "max dye-equivalent concentration": "inactive"},
      {"compound": "Cn1c(=O)c2c(nc(N3CCCCCC3)n2CC(O)COc2ccc(Cl)cc2)n(C)c1=O", "note": "(stereo unspecified)", "max dye-equivalent concentration": "38 nM (active)"},
      {"compound": "COc1ccc(Cl)cc1NC(=O)C1CC(=O)N(c2ccc(F)cc2)C1", "note": "(stereo unspecified)", "max dye-equivalent concentration": "inactive"},
      {"compound": "CCOC(=O)c1sc2nc(CSCC(=O)OCc3ccc(C(=O)OC)o3)[nH]c(=O)c2c1C", "max dye-equivalent concentration": "inactive"},
      {"compound": "COc1cc(C(=O)N(Cc2ccc(N(C)C)cc2)C2CCS(=O)(=O)C2)cc(OC)c1OC", "note": "(stereo unspecified)", "max dye-equivalent concentration": "inactive"},
      {"compound": "CCOC(=O)c1c(C)[nH]c(C(=O)NCc2ccccc2OC)c1C", "max dye-equivalent concentration": "inactive"},
      {"compound": "Cc1cc(C)n(C(=O)c2ccc(S(=O)(=O)N3CCCC3)cc2)n1", "max dye-equivalent concentration": "inactive"},
      {"compound": "Cc1cc2ccccc2n2c(SCC(=O)N3CCN(C(=O)c4ccco4)CC3)nnc12", "max dye-equivalent concentration": "inactive"},
      {"compound": "CCc1ccc(-c2nnn(Cc3nc4ccccc4s3)n2)cc1", "max dye-equivalent concentration": "inactive"},
      {"compound": "COc1c(C(=O)N2CCCC2)ccc2ccccc12", "max dye-equivalent concentration": "inactive"},
      {"compound": "COc1cc(NS(=O)(=O)c2ccc(NC(C)=O)cc2)cc(OC)c1", "max dye-equivalent concentration": "inactive"},
      {"compound": "CCOC(=O)c1c(C)[nH]c(C(=O)COc2ccc3c(c2)OCO3)c1C", "max dye-equivalent concentration": "inactive"},
      {"compound": "O=C(CCC(=O)N1CCN(S(=O)(=O)c2ccccc2)CC1)NC1CCCc2ccccc21", "note": "(stereo unspecified)", "max dye-equivalent concentration": "inactive"},
      {"compound": "CC(C)OCCCNc1nc2c(c(=O)n(Cc3ccccc3F)c(=O)n2C)n1C", "max dye-equivalent concentration": "inactive"},
      {"compound": "O=C(O)CCC(=O)N(Cc1cccs1)Cc1cccs1", "max dye-equivalent concentration": "inactive"},
      {"compound": "CCCn1c(SCC(N)=O)nnc1C(C)C", "max dye-equivalent concentration": "inactive"},
      {"compound": "COc1ccc(CCn2c(-c3ccco3)nc3nc4ccccc4nc32)cc1OC", "max dye-equivalent concentration": "40 nM (active)"},
      {"compound": "Cc1cccc(N(CC(O)CN(C)C)S(=O)(=O)c2ccccc2)c1", "note": "(stereo unspecified)", "max dye-equivalent concentration": "inactive"},
      {"compound": "CCCn1c(O)c(CN2CCCC(C)C2)c(C)c(C#N)c1=O", "note": "(stereo unspecified)", "max dye-equivalent concentration": "13 nM (active)"},
      {"compound": "Cc1c(C(=O)N2CCOCC2)[nH]c2ccc(OCc3ccccc3)cc12", "max dye-equivalent concentration": "inactive"},
      {"compound": "O=C(NC1(C(F)(F)F)N=C2SCCN2C1=O)c1ccco1", "note": "(stereo unspecified)", "max dye-equivalent concentration": "inactive"},
      {"compound": "Cc1cc(C)nc(N2C(=O)CC(Cc3ccccc3)C2=O)n1", "note": "(stereo unspecified)", "max dye-equivalent concentration": "inactive"},
      {"compound": "COc1ccccc1CCn1c(=O)c(-c2cn(C)c3ccccc23)nc2cncnc21", "max dye-equivalent concentration": "inactive"},
      {"compound": "O=C(OCC(=O)N1CCCC1)c1ccco1", "max dye-equivalent concentration": "inactive"},
      {"compound": "O=C(NCc1ccc(Cl)cc1)c1cc2c(nc3sccn32)s1", "max dye-equivalent concentration": "inactive"},
      {"compound": "Cc1cc(NC(=O)CCC(=O)N(c2ccccc2)C(C(=O)NC2CCCC2)c2ccncc2)no1", "note": "(stereo unspecified)", "max dye-equivalent concentration": "inactive"},
      {"compound": "CC1(C)S[C@@H]2[C@@H](NC(=O)[C@@H](N)c3ccccc3)C(=O)N2[C@H]1C(=O)O", "max dye-equivalent concentration": "44 nM (active)"},
      {"compound": "COCCn1nnnc1C(c1ccccc1Cl)N1CCN(c2ccccc2OC)CC1", "note": "(stereo unspecified)", "max dye-equivalent concentration": "inactive"},
      {"compound": "Cc1cc(C)c(C)c(S(=O)(=O)Nc2ccc(O)cc2)c1C", "max dye-equivalent concentration": "inactive"},
      {"compound": "Cc1cc(NC(=O)CN2CCC(O)(c3cccc(F)c3)CC2)no1", "max dye-equivalent concentration": "inactive"}
    ]}
  ]
}
